In the library only some 2.8% were active in any assay of this set; here they are far more common.
KCNH2 3.1 inh – qHTS for Inhibitors of KCHN2 3.1: Mutant qHTS; activity change, % (tested at about 1.8 µM); 340,000 compounds, 0.95% hits; U2OS KCNH2 3.1, thallium flux FluxOr; active compounds read low; Potassium voltage-gated channel subfamily H member 2, brain isoform KCNH2 3.1 (human); AID 720553, 2013;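 active = maximum activity change below -70%; inconclusive = maximum activity change from -70% to -50%; inactive = maximum activity change above -50%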;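 note: thallium influx rate constant from kinetic fluorescence after stimulation buffer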
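We transduce U2OS cells with the mutant 3.1 virus, culture them overnight, load FluxOr with Red40 quencher for 45 min, then add stimulation buffer and read kinetically for 2 min to derive a normalized rate constant.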
hERG WT inh – qHTS for Inhibitors of KCHN2 3.1: Wildtype qHTS. Voltage-gated inwardly rectifying potassium channel KCNH2 (Homo sapiens), Q12809. U2OS, BacMam KCNH2, thallium flux FluxOr; active compounds read low. activity change, % at 1.84 µM. 340,000 compounds, 0.37% hits. AID 720551, 2013;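 active = maximum activity change below -70%; inconclusive = maximum activity change between -70% and -50%; inactive = maximum activity change above -50%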
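U2OS cells transduced with wild-type KCNH2 virus are loaded with FluxOr dye for 45 min, and thallium flux is measured in kinetic reads before and after stimulation buffer. Rate constants are normalized to DMSO controls.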
GLP1R ag – qHTS of GLP-1 Receptor Agonists | Glucagon-like peptide 1 receptor (Homo sapiens), P43220 | HEK293 GLP-1R CRE-luciferase, luminescence, 4-6 h; cells express a hypersensitive GLP-1R form | Potency, µM (top dose mostly 45.6 µM), most hits filed as activators | 380,000 compounds, 0.007% hits | AID 624172, 2012
Target sequence (P43220 whole entry, looked up): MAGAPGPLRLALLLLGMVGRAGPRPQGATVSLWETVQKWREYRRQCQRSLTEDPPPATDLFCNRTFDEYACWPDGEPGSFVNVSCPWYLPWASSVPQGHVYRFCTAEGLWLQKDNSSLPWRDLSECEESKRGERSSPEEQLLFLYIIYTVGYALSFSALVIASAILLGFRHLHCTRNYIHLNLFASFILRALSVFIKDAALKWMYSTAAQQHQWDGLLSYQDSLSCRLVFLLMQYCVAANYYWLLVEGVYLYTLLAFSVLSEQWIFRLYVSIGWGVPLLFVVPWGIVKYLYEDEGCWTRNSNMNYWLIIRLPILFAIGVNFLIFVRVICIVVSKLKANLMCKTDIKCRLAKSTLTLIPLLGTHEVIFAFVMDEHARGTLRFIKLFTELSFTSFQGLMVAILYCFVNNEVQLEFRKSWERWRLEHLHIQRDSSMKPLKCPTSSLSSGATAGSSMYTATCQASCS
HEK293 tox – qHTS of GLP-1 Receptor Inverse Agonists: Cytotox Screen; HEK293 cAMP-luciferase reporter cells, luminescence, 24 h; Potency, µM (top dose mostly 38.3 µM), actives largely listed as inhibitors; 410,000 compounds, 0.13% hits;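 note: loss of luciferase light is scored as toxicity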
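A 23 nL compound transfer followed 12 hours of cell culture at 37 deg C; exposure then lasted 24 hr. Luciferase assay detection reagent was dispensed and plates read for luminescence after a 12 min room-temperature wait.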
GLP1R inv ag – qHTS of GLP-1 Receptor Inverse Agonists (Inhibition Mode). Potency, µM (series often up to 38.3 µM), actives largely listed as inhibitors. Glucagon-like peptide 1 receptor (Homo sapiens), P43220. 410,000 compounds, 1.6% hits. HEK293 GLP-1R CRE-luciferase, luminescence, 24 h; GLP-1R form is constitutively active; note: nearly all actives have a fitted effect of over 55% in size
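Constitutively active GLP-1R drives a cAMP-responsive luciferase in stably transfected HEK293 cells; test compounds are added after overnight (12 h) attachment and left 24 hr, and signal loss in luminescence marks inhibition.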
GLS inhibitor – qHTS for Inhibitors of Glutaminase (GLS) | AID 624170, 2012 | Potency, µM (top dose mostly 45.5 µM), most hits filed as inhibitors | GLS enzymatic activity, qHTS titration | 410,000 compounds, 0.21% hits | Glutaminase kidney isoform, mitochondrial (Homo sapiens), O94925
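hKGA; 45 mM KH2PO4 pH 8.2 + 0.02% Tween-20; cpd via pin tool; 1 mM Gln soln; GluOx/HRP/Amplex Red; RT 30 min; fluor. t0 & final.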
Each line names hits and unclear results; the compound was inactive in the other large screens. Unless noted, calls come from the whole dose curve; as a rule, active = well fitted curve in the direction sought with a large enough effect; inconclusive = small, poorly fitted or top-dose-only effect, or another doubt; inactive = no such curve, though single readings can be large; an effect the other way counts as inactive or inconclusive.

COc1ccc(/C=C/c2c([N+](=O)[O-])c(=O)n(C)c(=O)n2C)c(OC)c1OC	none
Cc1cccc(N2CCN(C(=O)c3ccc(CS(=O)Cc4ccc(Cl)cc4)o3)CC2)c1C (centres undefined)	GLP1R inv ag 10µM
O=C(OCCOc1cccc(Cl)c1)c1cc(S(=O)(=O)N2CCCCC2)ccc1N1CCOCC1	GLP1R inv ag 5.6µM
CCOC(=O)N1CCN(C(=O)c2ccc3nc(N4CCCCC4)sc3c2)CC1	none
C=CCn1c(=N)n(CC(O)COc2ccccc2OC)c2ccccc21 (centres undefined)	GLP1R inv ag inconclusive
Cc1[nH]c2ccccc2c1/C=C/C(=O)c1ccccc1	KCNH2 3.1 inh -86, GLP1R inv ag inconclusive
CC(O)C(NS(=O)(=O)c1ccc(Cl)cc1)C(=O)OCC(=O)c1c[nH]c2ccccc12 (centres undefined)	GLP1R inv ag 5.6µM
COc1ccc(CNC(=O)CCCn2ncn3c(cc4occc43)c2=O)cc1	KCNH2 3.1 inh -114
Cc1ccc(S(=O)(=O)NCC(NCc2ccc(F)cc2)c2ccccc2)cc1 (centres undefined)	GLP1R inv ag 11µM
CCOc1ccc(CCNC(=O)c2cnc3sc(N4CCC(C)CC4)nn3c2=O)cc1	none (no result: KCNH2 3.1 inh, hERG WT inh, GLP1R ag)
COC(=O)C[C@@H]1C=C[C@@H](NC(=O)c2ccccc2F)[C@@H](CO)O1	none (no result: KCNH2 3.1 inh, hERG WT inh, GLP1R ag, GLS inhibitor)
Cc1ccc(-n2nnnc2CNC(=O)C(C)C)cc1C	none (no result: KCNH2 3.1 inh, hERG WT inh, GLP1R ag)
COCCN(CC1CCCN(C2Cc3ccccc3C2)C1)C(=O)CCC(N)=O (centres undefined)	KCNH2 3.1 inh -127, GLP1R inv ag inconclusive
N#Cc1cc([N+](=O)[O-])cnc1Nc1ccccc1	GLP1R ag 8.9µM
COc1cc(C(=O)NCC(c2cccs2)N2CCc3ccccc32)cc(OC)c1OC (centres undefined)	GLP1R inv ag inconclusive
CCn1cc2nc(SCc3cccc(OC)c3)n(Cc3ccc(Cl)cc3)c(=O)c2n1	GLP1R inv ag inconclusive (no result: KCNH2 3.1 inh, hERG WT inh)
Cc1nc2sc(C(N)=O)c(N)c2c2c1CCCC2	GLP1R inv ag 1.1µM
O=C1c2ccccc2NC(c2ccc(Br)s2)N1O (centres undefined)	GLP1R inv ag inconclusive
COc1ccc2c(c1)CCc1c(C(=O)Nc3c(C)nn(Cc4ccccc4)c3C)noc1-2	KCNH2 3.1 inh -71, GLP1R inv ag inconclusive
CC1(C)CN(c2ccccc2)N(C(=O)c2ccc(C#N)cc2)C1=O	GLP1R inv ag 3.16µM
O=C(Nc1ccccc1N1CCCCC1)C1CCN(S(=O)(=O)c2cccc(C(F)(F)F)c2)CC1	GLP1R inv ag 11µM
CCOC(=O)c1ccc(NC(=S)Nc2cccc(N)n2)cc1	HEK293 tox inconclusive
O=C(COC(=O)CC(c1ccccc1)c1ccccc1)NCc1ccc(Cl)cc1	GLP1R inv ag 11µM
CN1C(=O)[C@H]2[C@@H](c3ccc(C(F)(F)F)cc3)N[C@]3(CCCN(Cc4ccc(Cl)cc4)C3=O)[C@H]2C1=O	GLP1R inv ag 11.2µM
Cc1ccc(-n2ncc3c(=O)n(CC(=O)NCc4ccco4)cnc32)cc1	none
Cc1cc2nnc(SCc3ccc(F)cc3)n2c2ccccc12	none (no result: KCNH2 3.1 inh, hERG WT inh)
CCN1CCN(C(c2ccccc2Cl)c2sc3nc(-c4ccco4)nn3c2O)CC1 (centres undefined)	none (no result: KCNH2 3.1 inh, hERG WT inh, GLP1R ag)
CCOc1ccc(N(CC(=O)Nc2ccc(C)c(Cl)c2)S(C)(=O)=O)cc1	GLP1R inv ag inconclusive
O=C(NCC(=O)N1CCN(C(c2ccccc2)c2ccccc2)CC1)c1ccccc1F	GLP1R inv ag 8.9µM
N#Cc1cccc(NC(=O)CSc2ccc3c4c(cccc24)C(=O)c2ccccc2-3)c1	KCNH2 3.1 inh -78, hERG WT inh -100
Cc1nc(NC(=S)NC(=O)c2cccs2)ccc1Br	none
Cc1cccc(NC(=S)Nc2cccc(C)n2)n1	KCNH2 3.1 inh -147, HEK293 tox inconclusive, GLP1R inv ag inconclusive
O=C(Nc1ccc(C(=O)N2CCN(c3ccccc3F)CC2)cc1)c1nsc2ccccc12	GLP1R inv ag inconclusive (no result: KCNH2 3.1 inh, hERG WT inh, GLP1R ag)
COc1ccc(CCNC(=O)c2cnc3ccc(C)cn3c2=O)cc1OC	none (no result: KCNH2 3.1 inh, hERG WT inh, GLP1R ag)
N#C/C(=C(/O)COC(=O)CSc1ccc(Cl)cc1)c1nc2ccccc2[nH]1	HEK293 tox 8.9µM, GLP1R inv ag inconclusive
CCOC(=O)/C(=C/c1c2ccccc2cc2ccccc12)NC(=O)c1ccccc1	GLP1R inv ag 4.47µM
Cc1cc(C)cc(NC(=O)c2cc(S(=O)(=O)N3CCC(C)CC3)cn2C)c1	none (no result: KCNH2 3.1 inh, hERG WT inh)
O=C(NCCc1ccc(Cl)cc1)c1ccc(Cn2c(=O)[nH]c3ccccc3c2=O)cc1	none (no result: KCNH2 3.1 inh, hERG WT inh, GLP1R ag)
O=C(NCC(c1cccs1)N1CCc2ccccc21)c1ccccc1 (centres undefined)	HEK293 tox inconclusive, GLP1R inv ag 7.08µM
COc1ccc(C(=O)Nn2c(SCc3cccc([N+](=O)[O-])c3)nc3ccccc3c2=O)cc1	GLP1R inv ag 5.62µM
COc1ccc(-c2nc(Cn3c(SCc4ccc(C)cc4)nc4cccnc43)c(C)o2)cc1OC	GLP1R inv ag 10µM (no result: KCNH2 3.1 inh, hERG WT inh, GLP1R ag)
CCC(Oc1ccccc1)C(=O)Nc1nnc(S(=O)(=O)N(CC)CC)s1 (centres undefined)	none (no result: KCNH2 3.1 inh, hERG WT inh, GLP1R ag)
O=C(O)c1cc(O)ccc1O	none
C[C@H](NCc1c[nH]c2ccccc12)c1ccccc1	GLP1R inv ag inconclusive
Cc1ccc2c(c1)c1c(c(=O)n(Cc3ccccc3)c(=O)n1Cc1cccc(C(F)(F)F)c1)n2C	none (no result: KCNH2 3.1 inh, hERG WT inh)
Cc1ccc(C)c(S(=O)(=O)NCCc2csc(-c3ccc(Cl)cc3)n2)c1	GLP1R inv ag inconclusive (no result: KCNH2 3.1 inh, hERG WT inh, GLP1R ag)
COc1cc(CNc2ccc3[nH]c(=O)[nH]c3c2)cc(Cl)c1OCc1ccccc1F	none (no result: KCNH2 3.1 inh, hERG WT inh, GLP1R ag)
CCC1SC2=NC(C)=C(C(=O)OCC(C)C)C(/C=C/c3ccccc3OC)N2C1=O (centres undefined)	GLP1R inv ag 7.9µM
O=C(c1cc(F)ccc1F)C1CCCN(Cc2cccn2-c2ccccn2)C1 (centres undefined)	none
CCCc1nn2c(=O)cc(COC(=O)c3cccc(NC(=O)COc4ccccc4C)c3)nc2s1	none (no result: KCNH2 3.1 inh, hERG WT inh, GLP1R ag)
CN(C)c1ccc(C=c2c3ccccc3n3c2cc(-c2ccccc2)[n+]3C)cc1	HEK293 tox inconclusive, GLP1R inv ag inconclusive
CC(C)c1cccc(C(C)C)c1OC(=O)[C@H]1OC(c2ccc(Br)cc2)=C[C@@H]1c1ccc(Br)cc1	GLP1R inv ag 12.6µM
CCC1C/C(=C\c2cccnc2)C(=O)/C(=C/c2cccnc2)C1 (centres undefined)	HEK293 tox inconclusive, GLP1R inv ag 3.5µM
CCOC(=O)c1c(NC(=O)/C=C/c2ccc(Cl)cc2)sc2c1CCC(C)C2 (centres undefined)	none (no result: KCNH2 3.1 inh, hERG WT inh, GLP1R ag)
COc1cc(C(CC(=O)Nc2cccc(C(C)=O)c2)N2Cc3ccccc3C2=O)cc(OC)c1OC (centres undefined)	none (no result: KCNH2 3.1 inh, hERG WT inh)
CCC1SC2=NC(C)=C(C(=O)OCCOC)C(/C=C/c3ccccc3OC)N2C1=O (centres undefined)	GLP1R inv ag inconclusive
CN(C)CCNC(=O)c1cccc2ccc(-c3ccc(-c4ccccc4)cc3)nc12	HEK293 tox inconclusive, GLP1R inv ag inconclusive
